Calls of active or inactive are those of the source. The calls were made as follows: active = hit-call score of the fitted dose curve at least 0.9, where 1 is the maximum; inactive = score below 0.9.

Read-out in the assay: Vascular cell adhesion molecule 1 (VCAM1), VCAM1 (gene 7412)
Description: BSK_MyoF_VCAM1: BioMAP Diversity Plus: MyoF Assay for Vascular cell adhesion molecule 1 (VCAM1) Biomarker Activity (AID 2284231). As to conditions: primary human lung fibroblasts. As to the method: BSK_MyoF is a cell-based, multiplexed-readout assay that uses lung fibroblasts, […], with measurements taken at 24 hours after chemical dosing in a microplate: 96-well plate.BSK_MyoF_VCAM1 is an assay component measured in the BSK_MyoF assay. It measures VCAM-1 antibody related to regulation of gene expression using ELISA technology.Data from the assay component BSK_MyoF_VCAM1 was analyzed at the endpoint, BSK_MyoF_VCAM1, in the positive analysis fitting direction relative to DMSO as the negative control and baseline of activity. Using a type of binding reporter, gain or loss-of-signal activity can be used to understand protein changes. To generalize the intended target to other relatable targets, this assay endpoint is annotated to the 'cell adhesion molecules' intended target family, where the subfamily is 'Immunoglobulin CAM'.
The levels of cell surface (or secreted, indicated by the prefix "s") biomarker endpoints were measured by ELISA. Overt cytotoxicity to cells in confluent adherent cultures (all systems other than the BT system) was assessed by measuring total protein levels using sulforhodamine B (SRB) staining in parallel cultures at the time of biomarker measurements, indicated as SRB endpoints. For proliferation assays for adherent cell types, individual cell types are cultured at sub-confluence and relative cell numbers quantified by SRB staining at time points optimized for each system (48 h: 3C and CASM3C systems; 72 h: BT and HDF3CGF systems; 96 h: SAg system). SRB was performed by staining cells with 0.1% SRB after fixation with 10% TCA and reading wells at 560 nm.Viability and proliferation of PBMC (T cells) was quantified by Alamar Blue reduction for the SAg and BT systems. For PBMC viability (referred to as PBMC Cytotoxicity within the assay endpoint names), cells were plated (75,000/well in a 96-well plate) and then chemical samples added for 1 h before addition of activators, SEB and TSST-1 (20 ng/mL final concentration each). Cells were incubated for 90 h. Then, Alamar Blue (20 uL/well) (Invitrogen, Cat DAL1100) was added for 6 h, and the plates were read with a fluorescence microplate reader at 546/580 nm (excitation/emission). For PBMC proliferation, cells were plated and activated as above but incubated for only 16 h prior to addition of Alamar Blue. Plates were read after 6 h.
In the case of `O=C(CCl)NCO`, the outcome was inactive.

For `O=C(O)COc1cc(Cl)c(Cl)cc1Cl`, the result was inactive.

Take `Nc1c(Oc2ccccc2)cc(O)c2c1C(=O)c1ccccc1C2=O`: the outcome was inactive.

Consider `COCC(=O)N(c1c(C)cccc1C)[C@H](C)C(=O)OC`, for which the result was inactive.

As for `OC(Cc1ccccc1Cl)(Cn1cncn1)C1(Cl)CC1` (stereo not given), the outcome was inactive.

For `O=S(=O)(C(Cl)(Cl)Cl)C(Cl)(Cl)Cl`, the concentration at half-maximal activity (AC50) is 3.12 µM (active).

Turning to `CCOC(=O)C(SP(=S)(OC)OC)c1ccccc1` (stereo not given), the result was inactive.

For the compound `c1ccc2sc(SNC3CCCCC3)nc2c1`, the outcome was inactive.

Take `Oc1c(Br)cc(Br)cc1Br`: the AC50 is 15.4 µM (active).

With `Cc1ccc(OP(=O)(Oc2ccc(C)cc2C)Oc2ccc(C)cc2C)c(C)c1`, the result was inactive.

Take `O=[N+]([O-])c1cccc2ccccc12`: the result was inactive.

For `Oc1cccc(-c2ccccc2)c1`, the AC50 is 32.3 µM (active).

Take `CCOP(=S)(OCC)SCS(=O)(=O)C(C)(C)C`: the outcome was inactive.

With `CCOP(=O)(OCC)OC(=CCl)c1ccc(Cl)cc1Cl`, the AC50 is 31.2 µM (active).

Consider `Nc1ccc(N)cc1`, for which the outcome was inactive.

On to `OC(Cc1ccccc1Cl)(Cn1[nH]cnc1=S)C1(Cl)CC1` (stereo not given), for which the AC50 was 30.1 µM (active).

As for `CC(C)(COCC1CO1)COCC1CO1` (stereo not given), the result was inactive.

Take `CC(C=O)Cc1ccc2c(c1)OCO2` (stereo not given): the result was inactive.

Take `CC1(C)[C@H](C(=O)O[C@H](C#N)c2cccc(Oc3ccccc3)c2)[C@@H]1/C=C(\Cl)C(F)(F)F`: the outcome was inactive.

Consider `Cc1cc(Cl)ccc1OC(C)C(=O)O` (stereo not given), for which the result was inactive.

Consider `[Cl][Sn]([c]1ccccc1)([c]1ccccc1)[c]1ccccc1`, for which the AC50 is 0.0907 µM (active).

Consider `C#CCOC(=O)/C=C(C)/C=C/CC(C)CCCC(C)C` (stereo not given), for which the concentration at half-maximal activity (AC50) is 20 µM (active).

Regarding `Cc1cccc(OP(=O)(Oc2cccc(C)c2)Oc2cccc(C)c2)c1`, the outcome was inactive.

Turning to `c1ccc(-c2cccc(-c3ccccc3)c2)cc1`, the AC50 is 29.1 µM (active).

For `Cc1ccccc1OP(=O)(Oc1ccccc1C)Oc1ccccc1C`, the AC50 is 11.4 µM (active).

As for `Oc1ccc(Cc2ccc(O)cc2)cc1`, the result was inactive.

For the compound `C=CC(Cl)CCl` (stereo not given), the AC50 is 4.05 µM (active).

For `CCCCCCCCCCCCN(C)C`, the result was inactive.

For the compound `Cc1ccc2nc3sc(=O)sc3nc2c1`, the AC50 was 7.88 µM (active).

`O=C1C=CC(=O)c2ccccc21`: the AC50 was 3.72 µM (active).

As to `O=S(=O)(c1ccc(Cl)cc1)c1cc(Cl)c(Cl)cc1Cl`, the outcome was inactive.

As to `C[C@]12CC[C@@H](O)C[C@@H]1CC[C@@H]1[C@@H]2CC[C@]2(C)C(=O)CC[C@@H]12`, the result was inactive.

Turning to `CC(C)(C)c1cc([N+](=O)[O-])cc(C(C)(C)C)c1O`, the outcome was inactive.

For `CC(C)=CC1C(C(=O)OCc2cccc(Oc3ccccc3)c2)C1(C)C` (stereo not given), the result was inactive.

With `Cc1ccccc1OP(=O)(Oc1ccccc1)Oc1ccccc1`, the AC50 was 33 µM (active).

Consider `Cc1c([N+](=O)[O-])c(C)c([N+](=O)[O-])c(C(C)(C)C)c1[N+](=O)[O-]`, for which the concentration at half-maximal activity (AC50) was 20 µM (active).

`CCOP(=O)(OCC)SCCSCC`: the result was inactive.

Consider `Cc1cc(Cl)ccc1N`, for which the result was inactive.

Regarding `CC(C)N(C(=O)CCl)c1ccccc1`, the AC50 was 2.36 µM (active).

Regarding `N#CCCC(Br)(C#N)CBr` (stereo not given), the AC50 was 13.9 µM (active).
